Laboratory results published in PubChem BioAssay (Tox21).
Several values for one entry are separate records, joined by “and”; a condition that tells them apart may be missing. Identical values can stand only once. Inconclusive results are not listed. A structure can be active in one record and inactive in another. Activity calls are given as the source filed them. Unless noted, calls follow the shape of the dose curve; as a rule, active = well fitted curve in the direction sought with a large enough effect in the repeat runs; inconclusive = weak or mixed curves; inactive = no such curve, though single readings can be large; an effect the other way counts as inactive or inconclusive.

How the values were obtained:
[1] = qHTS assay for small molecule agonists of the p53 signaling pathway (AID 651631; calls by dose curve; also: nearly all actives have a fitted effect of over 15% in size; also: potency is read from the fitted curve at half-maximal effect)
Method in brief: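 Agonist mode screen using a stably integrated beta-lactamase gene under p53 response elements in HCT-116 cells. Compound exposure lasts 16 h at 37 °C; fluorescence intensity is measured following 2 h FRET substrate loading.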

[2] = qHTS assay for small molecules that induce genotoxicity in human embryonic kidney cells expressing luciferase-tagged ATAD5 (AID 651632); also: nearly all actives have a fitted effect of over 15% in size
Method in brief: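 DMSO vehicle served as the control. HEK293T reporter cells, 16 hr at 37C, then 30 min Amplite at room temperature; ATAD5 induction is measured as luciferase activity.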

[3] = qHTS assay for small molecule agonists of the p53 signaling pathway - cell viability (AID 651633; calls by dose curve; also: nearly all actives have a fitted effect of over 30% in size; also: potency is read from the fitted curve at half-maximal effect)
Method in brief: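 Viability counter-read: CellTiter-Glo luminescence (30 min, room temperature) in the same p53RE-bla plates. These plates had been exposed to compounds for 16 h at 37 C.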

[4] = qHTS assay for small molecules that induce genotoxicity in human embryonic kidney cells expressing luciferase-tagged ATAD5 - cell viability (AID 651634; calls by dose curve; also: nearly all actives have a fitted effect of over 25% in size)
Method in brief: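 Here HEK293T cells with the ATAD5 luciferase reporter are incubated with test compounds for 15.5 hr, and cytotoxicity is then gauged by measuring protease activity in live cells using fluorescence.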

[5] = qHTS assay for small molecule disruptors of the mitochondrial membrane potential - cell viability (AID 720634; calls by dose curve; also: nearly all actives have a fitted effect of over 20% in size; also: potency is read from the fitted curve at half-maximal effect)
Method in brief: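 Viability of HepG2 cells is scored from ATP content by luminescence; cells are exposed to compound for 1 hr at 37 C and 5% CO2, then dosed with m-MPI dye before the CellTiter-Glo reagent.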

[6] = qHTS assay for small molecule disruptors of the mitochondrial membrane potential (AID 720635); also: potency is read from the fitted curve at half-maximal effect
Method in brief: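 Mitochondrial membrane potential tracked with Mito-MPS dye, red aggregates (ex 540/em 590 nm) against green monomers (ex 490/em 535 nm). Compound treatment 1 hr at 37C, dye 30 min in HepG2.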

[7] = qHTS assay to test for compound auto fluorescence at 590 nm (red) in HepG2 cells (AID 720674)
Method in brief: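 We screened compounds on adherent HepG2 cells, incubating them for an hour at 37 C in 5% CO2 before reading emission at 590 nm under 540 nm excitation; values reflect equivalence to Rose Bengal sodium fluorescence.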

[8] = qHTS assay to test for compound auto fluorescence at 535 nm (green) in HepG2 cells (AID 720675)
[9] = qHTS assay to test for compound auto fluorescence at 590 nm (red) in HEK293 cells (AID 720679)
Method in brief: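 Each well held 2,000 HEK293 cells in medium containing 10% dialyzed FBS. Following 4-5 hr attachment at 37C, 23 nL test compound or DMSO was added; plates sat overnight, and red fluorescence (540/590nm) was recorded.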

[10] = qHTS assay to test for compound auto fluorescence at 535 nm (green) in HEK293 cells (AID 720680)
[11] = qHTS assay to test for compound auto fluorescence at 460 nm (blue) in HEK293 cell free culture (AID 720681)
Method in brief: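 Blue fluorescence (Ex 405/Em 460 nm, triamterene-equivalent) was read immediately after pin transfer of compound or DMSO into medium (DMEM, 10% FBS) without cells.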

[12] = qHTS assay to test for compound auto fluorescence at 535 nm (green) in HEK293 cell free culture (AID 720682)
Method in brief: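 No cells present: wells hold DMEM supplemented with 10% FBS, into which compound or vehicle is pinned. Green emission is then recorded (485 nm excitation, 535 nm emission) and scaled to fluorescein.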

[13] = qHTS assay to test for compound auto fluorescence at 590 nm (red) in HEK293 cell free culture (AID 720683)
Method in brief: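 Red-channel autofluorescence of compounds in culture medium (DMEM, 10% FBS), no cells, measured at 540/590 nm. Rose Bengal sodium is the reference fluorophore for equivalence.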

[14] = qHTS assay to test for compound auto fluorescence at 590 nm (red) in HepG2 cell free culture (AID 720684)
Method in brief: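 No cells present: MEM + 10% FBS only. Compound pinned in, red label read (540/590 nm). Activity = fluorescence equivalent to Rose Bengal sodium.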

[15] = qHTS assay to test for compound auto fluorescence at 460 nm (blue) in HepG2 cell free culture (AID 720685)
Method in brief: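 Cell-free plates of MEM plus 10% FBS received 23 nL compound or DMSO vehicle; blue-channel (405/460 nm) intensity scored against triamterene as reference fluorophore.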

[16] = qHTS assay to test for compound auto fluorescence at 535 nm (green) in HepG2 cell free culture (AID 720686)
[17] = qHTS assay to test for compound auto fluorescence at 460 nm (blue) in HepG2 cells (AID 720687)
Method in brief: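 Blue-channel autofluorescence (Ex/Em 405/460 nm, triamterene-equivalent) was measured after 1 hr compound exposure at 37 C, 5% CO2. Cells were HepG2, plated overnight at 37 C in MEM plus 10% FBS.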

[18] = qHTS assay to test for compound auto fluorescence at 460 nm (blue) in HEK293 cells (AID 720678)
Method in brief: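 Cells were seeded and left to adhere for 4-5 hr at 37C. Compounds were then pin-transferred. After an overnight incubation at 37C under 5% CO2, intrinsic fluorescence at 405/460 nm was measured and referenced to triamterene.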

[19] = target: Glucocorticoid receptor (Homo sapiens) (UniProt P04150); assay: qHTS assay to identify small molecule agonists of the glucocorticoid receptor (GR) signaling pathway (AID 720691; active = well fitted activation curve with a large enough effect in the signal ratio in the repeat runs, not every such curve was filed as active; the % refers to the signal ratio)
Method in brief: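 Compounds in DMSO, alongside positive controls, were added to GR-bla HeLa reporter cells and incubated 18 h at 37 C; GRE-driven beta-lactamase was detected by fluorescence after 2 h with FRET substrate at room temperature.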

[20] = target: Glucocorticoid receptor (Homo sapiens) (UniProt P04150); assay: qHTS assay to identify small molecule antagonists of the glucocorticoid receptor (GR) signaling pathway (AID 720692; active = well fitted inhibition curve with a large enough effect in the signal ratio in the repeat runs, not every such curve was filed as active; the % refers to the signal ratio)
Method in brief: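 In a 1536-well cell format, compounds were added 4 h after seeding GR-bla HeLa cells, together with dexamethasone at 5 nM final; reporter activity was measured by FRET-substrate fluorescence following 18 h at 37 C.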

Measured: Potency

Sequence of Glucocorticoid receptor (Homo sapiens) (P04150 whole entry, looked up): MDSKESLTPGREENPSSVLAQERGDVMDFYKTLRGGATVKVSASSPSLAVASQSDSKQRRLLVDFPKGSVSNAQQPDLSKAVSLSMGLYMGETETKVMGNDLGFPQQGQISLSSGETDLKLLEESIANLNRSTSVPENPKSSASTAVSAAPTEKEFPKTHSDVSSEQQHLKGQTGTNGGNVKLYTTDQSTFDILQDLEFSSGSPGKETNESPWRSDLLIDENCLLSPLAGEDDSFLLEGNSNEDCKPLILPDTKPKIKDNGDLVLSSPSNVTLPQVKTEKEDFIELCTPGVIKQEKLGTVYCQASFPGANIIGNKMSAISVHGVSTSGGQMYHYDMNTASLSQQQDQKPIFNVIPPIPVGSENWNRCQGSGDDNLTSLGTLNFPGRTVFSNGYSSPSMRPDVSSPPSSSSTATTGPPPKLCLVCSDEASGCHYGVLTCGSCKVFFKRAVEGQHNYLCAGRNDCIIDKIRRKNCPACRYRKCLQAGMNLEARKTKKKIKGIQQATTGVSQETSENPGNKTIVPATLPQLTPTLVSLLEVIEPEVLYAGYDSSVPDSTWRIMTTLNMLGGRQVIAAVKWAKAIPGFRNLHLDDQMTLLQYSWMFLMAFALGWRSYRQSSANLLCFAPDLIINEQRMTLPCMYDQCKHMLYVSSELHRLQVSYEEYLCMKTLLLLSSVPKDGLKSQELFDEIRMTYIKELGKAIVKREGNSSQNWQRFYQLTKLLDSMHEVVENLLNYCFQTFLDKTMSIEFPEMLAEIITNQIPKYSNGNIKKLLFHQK

CCCCCCCCOC(=O)c1ccccc1C(=O)OCCCCCCCC
not listed: [18] | [19] | [20]
inactive: all other assays above

C[C@]12CCC(=O)C(O)=C1CC[C@@H]1[C@@H]2CC[C@]2(C)C(=O)CC[C@@H]12
inactive: all assays above

C=CCN(CC=C)C(=O)C(Cl)Cl
not listed: [18]
inactive: all other assays above

COc1ccc(C=O)cc1
not listed: [6]
inactive: all other assays above

O=C1C=CC(=O)C=C1
not listed: [13] | [19] | [20]
inactive: all other assays above

CCOc1cc(Oc2ccc(C(F)(F)F)cc2Cl)ccc1[N+](=O)[O-]
active: [5] 19.5 µM | [6] 17.4 µM and 24.3 µM
not listed: [13]
inactive: all other assays above

Clc1nc(Cl)nc(Cl)n1
not listed: [18]
inactive: all other assays above

COC(=O)c1sccc1S(=O)(=O)NC(=O)Nc1nc(C)nc(OC)n1
not listed: [18]
inactive: all other assays above

CNC(=O)Oc1cccc2c1OC(C)(C)O2
not listed: [20]
inactive: all other assays above

N#CCCCl
not listed: [13]
inactive: all other assays above

NCc1cccnc1
not listed: [19] | [20]
inactive: all other assays above

CCCCOCCOP(=O)(OCCOCCCC)OCCOCCCC
27.3 µM (active) and inactive: [6]
54.5 µM (active) and inactive: [3] | [5]
not listed: [13]
inactive: all other assays above

C=CC(=O)OCCO
not listed: [20]
inactive: all other assays above

NNC(N)=S
63.5 µM (active) and inactive: [6]
inactive: all other assays above

c1ccc(N=Nc2ccccc2)cc1
not listed: [18]
inactive: all other assays above

CCCCCCCCCCCOC(=O)c1ccccc1C(=O)OCCCCCCCCCCC
inactive: all assays above

CCC(CC)Nc1c([N+](=O)[O-])cc(C)c(C)c1[N+](=O)[O-]
active: [6] 49.2 µM
not listed: [5]
inactive: all other assays above

CC(C)NC(C)C
not listed: [13]
inactive: all other assays above

CCC(C)(C)c1ccc(O)cc1
active: [6] 26.6 µM and 17.4 µM and 15.4 µM
55 µM (active) and inactive: [5]
inactive: all other assays above

CCCCNC(=O)n1c(NC(=O)OC)nc2ccccc21
active: [1] 13.6 µM and 15.4 µM
inactive: all other assays above

CCOc1cc(C=O)ccc1O
not listed: [13] | [18]
inactive: all other assays above

O=Cc1ccco1
not listed: [18] | [19] | [20]
inactive: all other assays above

O=C(O)C(F)(F)C(F)(F)C(F)(F)C(F)(F)C(F)(F)C(F)(F)C(F)(F)F
not listed: [6] | [19] | [20]
inactive: all other assays above

Oc1cc(Cl)ccc1Cl
active: [6] 28.1 µM and 27.3 µM
inactive: all other assays above

CCCCCCOC(=O)c1ccccc1C(=O)OCCCCCC
active: [6] 27.9 µM
inactive: all other assays above

CCOC(=O)C(C)OC(=O)c1cc(Oc2ccc(C(F)(F)F)cc2Cl)ccc1[N+](=O)[O-] (stereo not drawn)
active: [6] 21.6 µM and 61.1 µM
not listed: [5]
inactive: all other assays above

C=C(C)C(=O)OCC1CO1 (stereo not drawn)
not listed: [18]
inactive: all other assays above

NNC(=S)NN
not listed: [19] | [20]
inactive: all other assays above
